HCV inhibitor – qHTS Assay for Inhibitors of Hepatitis C Virus (HCV). Huh7.5.1 HCVcc-Cre infection, luciferase reporter, 44 h. Potency, µM (highest dose often 41.8 µM), most hits filed as inhibitors. hit rate 3.4% among 340,000. AID 651820, 2012
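Luciferase read-out (15 sec integration) after a 15 min room-temperature substrate step quantifies HCVcc-Cre infection. Cells, 1,000 per well, had compound added 4 h post-plating, then virus at ~0.5 moi, and were cultured 44 h.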
HCMV inh – qHTS Assay for inhibitors of the human cytomegalovirus (HCMV); HFF cells, HCMV-luciferase reporter, 72 h; hits give low values; activity change, negative = inhibition, % at 57.5 µM; hit rate 4.5% among 410,000; in the data active = activity change below about -60%; inconclusive = no clear call, values can overlap the other calls; inactive = above about -39%
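After 16 h attachment at 37C, HFF cells received test compound and HCMV-luciferase (1 PFU/cell); reporter luminescence read 72 h later, data normalized against buffer-only and known inhibitor Salinomycin.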
Pf growth 48h – Primary qHTS for delayed death inhibitors of the malarial parasite plastid, 48 hour incubation; P. falciparum luciferase growth in erythrocytes, 48 h; Potency, µM (highest dose often 28.7 µM), usual class: inhibitors; hit rate 5.9% among 310,000
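Luminescence readout; reporter = integrated firefly luciferase in P. falciparum. RBC culture at 2% hematocrit, 0.1% parasitemia final, 37 C/5% CO2; decreased signal taken as growth inhibition.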
Pf growth 96h – Primary qHTS for delayed death inhibitors of the malarial parasite plastid, 96 hour incubation; AID 504834, 2011; Potency, µM (highest dose often 28.7 µM), actives largely listed as inhibitors; hit rate 6.9% among 320,000; P. falciparum luciferase reporter growth, 96 h
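Readout is luminescence from an integrated firefly luciferase in P. falciparum. Red cells, 2% hematocrit and 0.05% parasitemia final, were cultured with compound through two parasite generations (96 hours) at 37 C, 5% CO2.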
Of the large screens only hits and unclear results are named; the others gave an inactive call; ! = not active in a repeat. A selection: hits, their analogues and other compounds. The true share with any hit is near 13%. Unless noted, calls follow the shape of the dose curve; as a rule, active = well fitted inhibition curve with a large enough effect; inconclusive = small, poorly fitted or top-dose-only effect, or another doubt; inactive = no such curve, though single readings can be large or run the other way.

CNC(=S)NNC(=O)COc1ccccc1C	HCMV inh inconclusive
CCCCNS(=O)(=O)c1ccc2nc(SCC(=O)Nc3ccccc3Cl)[nH]c2c1	HCV inhibitor 13µM, HCMV inh -82, Pf growth 96h inconclusive
CC(=O)c1ccc(NC(=O)c2sc(-n3nc(C)c(CCC(C)C)c3C)nc2C)cc1	none (no result: HCV inhibitor, Pf growth 48h, Pf growth 96h)
O=C(/C=C/c1cccc(C(F)(F)F)c1)NNC(=O)c1ccncc1	HCV inhibitor inconclusive, HCMV inh -76
COc1ccc(-c2sc3cc(OC)c(OC)cc3c2C#CCCO)cc1	HCV inhibitor inconclusive, Pf growth 48h inconclusive, Pf growth 96h inconclusive
O=c1ccc2c(o1)/C(=C/C=C(Cl)Cl)CCC2	HCV inhibitor 16µM, Pf growth 96h inconclusive
COc1cc(-c2cccc([C@H]3[C@@H]4C=CC[C@@H](C)[C@@H]4C(=O)N3Cc3ccccc3)c2)cc(OC)c1OC	HCV inhibitor 10µM (no result: Pf growth 48h, Pf growth 96h)
O=C1OCCN1/N=C/c1ccc([N+](=O)[O-])o1	HCV inhibitor inconclusive, Pf growth 48h 13µM!, Pf growth 96h 3.8µM
COc1ccc(-n2cc(CNCCCn3ccnc3)c(-c3ccccc3Cl)n2)cc1	HCV inhibitor inconclusive, Pf growth 48h 1.47µM
Cn1cc(-c2cc3n(n2)CCC(=O)N3CCCC(=O)Nc2ccccc2F)c2ccccc21	none (no result: HCV inhibitor, Pf growth 48h, Pf growth 96h)
COc1ccccc1CNC(=O)CCc1c(C)nn(-c2ccc(N3CCCCC3)nn2)c1C	none (no result: HCV inhibitor, Pf growth 48h, Pf growth 96h)
COc1cc2c(C#N)c(N3CCN(C)CC3)nc(N)c2c(N)n1	HCV inhibitor inconclusive (no result: Pf growth 96h)
O=C(O)c1cn(-c2ccccc2)nc1-c1ccncc1	none (no result: Pf growth 96h)
Cc1nc(-c2c(C(F)(F)F)noc2-c2ccc(O)cc2O)cs1	HCV inhibitor inconclusive, HCMV inh -90, Pf growth 96h inconclusive
COc1ccc(NC(=O)c2cc(F)cc(F)c2)cc1S(=O)(=O)N1CCCCC1	HCV inhibitor 10µM, HCMV inh inconclusive (no result: Pf growth 48h, Pf growth 96h)
c1ccc2oc(Cc3ccc(Cc4nc5ccccc5o4)cc3)nc2c1	HCV inhibitor inconclusive, Pf growth 96h 13µM
CC1=C(C(=O)Nc2ccc([N+](=O)[O-])cc2)C(c2cccc(C(F)(F)F)c2)NC(=S)N1c1ccccc1 (stereo unspecified)	HCV inhibitor inconclusive, HCMV inh -98, Pf growth 48h 13µM (no result: Pf growth 96h)
CCCCCSc1nc(N2CCOCC2)c2c(c1C#N)CC(C)(C)OC2	Pf growth 48h 9.28µM, Pf growth 96h inconclusive
CNCC(=O)Nc1c(C)n[nH]c1C	none
Cc1cccc(N2CCN(C(=O)c3cccn4c(=O)c5cc(Cl)ccc5nc34)CC2C)c1 (stereo unspecified)	none (no result: HCV inhibitor, Pf growth 48h, Pf growth 96h)
CSCC(C)N1CCC(n2nccc2NC(=O)CCc2ccccc2)CC1 (stereo unspecified)	none
Cc1ccc(CN(C)C[C@H]2OCc3cnnn3CCCC(=O)N([C@H](C)CO)C[C@@H]2C)cc1	none (no result: HCV inhibitor, Pf growth 48h, Pf growth 96h)
COc1ccc(C(C(=O)c2ccccc2)c2ccccc2)cc1 (stereo unspecified)	HCMV inh -82 (no result: HCV inhibitor, Pf growth 48h, Pf growth 96h)
CCOc1ccc(-c2nc(CSCC(=O)N3CCN(c4cccc(OC)c4)CC3)c(C)o2)cc1	HCV inhibitor 13µM, HCMV inh -77, Pf growth 96h inconclusive (no result: Pf growth 48h)
CC(C)CN1CCN(Cc2cnc(-c3ccc(Cl)cc3)nc2)CC1CCO (stereo unspecified)	HCV inhibitor inconclusive, Pf growth 96h inconclusive
CC(CO)Nc1nc(SCc2ccccc2)nc2sc3c(c12)CCC3 (stereo unspecified)	HCV inhibitor 13µM, HCMV inh inconclusive, Pf growth 48h inconclusive, Pf growth 96h 7.4µM
Cc1ccc(C)c(Cn2nnc3c(=O)[nH]c(C4CCCN(C(=O)C5CCCCC5)C4)nc32)c1 (stereo unspecified)	Pf growth 48h 6.6µM
COc1ccc(C(=S)N2CCOCC2)cc1OC(=O)c1ccccc1	none
COc1ccc(-c2c[n+]3c(n2-c2ccccc2)SCC3)cc1OC	HCMV inh inconclusive, Pf growth 48h 1.3µM, Pf growth 96h inconclusive
Cc1nonc1C(=O)N/N=C/c1cccc(O)c1	Pf growth 96h 2.1µM
CCCCNS(=O)(=O)c1ccc2nc(SCC(=O)c3ccccc3OC)[nH]c2c1	HCV inhibitor inconclusive, HCMV inh -79 (no result: Pf growth 48h)
COC(=O)c1ccc(N2CCCCC2)c(NS(=O)(=O)c2ccc(C)cc2)c1	HCV inhibitor 13µM, Pf growth 48h inconclusive (no result: Pf growth 96h)
O=C(Cn1nnc2ccccc21)c1ccc(Br)cc1	none
COc1ccc(C2C(C(N)=O)=C(C)Nc3nc(CCCO)nn32)c(OC)c1 (stereo unspecified)	none (no result: HCV inhibitor, Pf growth 48h, Pf growth 96h)
COc1ccc(N(C(=O)c2ccc(Cl)cc2)S(=O)(=O)c2ccc(C)cc2)cc1	none (no result: HCV inhibitor, Pf growth 48h, Pf growth 96h)
O=C(Nc1cc(=O)[nH]c2nc(-c3ccccc3)nn12)c1ccc(Cl)cc1	none

Screening data: PubChem BioAssay, National Center for Advancing Translational Sciences (NCATS)
